Only some compounds are listed: those with a hit (about 8% of all), similar ones and a draw of the others.
KB-V1 cytotox – KB-V1 MDR subline cytotoxicity. 3.4% of 400,000 active. KB-V1 MDR cells viability, CellTiter-Glo, 72 h. AID 1347076. Potency, µM (top dose mostly 46.1 µM), hits mostly cytotoxic; further: nearly all actives have a fitted effect of over 60% in size
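KB-V1, DMEM (no phenol red) + 10% FBS; cpd pin-transferred, titration series; 72 h, 37 degrees C; CellTiter-Glo, luminescence. Data normalized, curve-fit.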
MCF10A rereplic – induces DNA re-replication in MCF 10a normal breast cells | MCF 10A DNA re-replication, Hoechst nuclear intensity, 48 h | Potency, µM (series often up to 46.1 µM), most hits filed as activators | 2.9% of 350,000 active | AID 624296; further: nearly all actives have a fitted effect of over 50% in size
SW480 rerep – DNA re-replication induction in SW480 cells; SW480 DNA re-replication, Hoechst DNA content imaging, 48 h; Potency, µM (highest dose often 46.1 µM), hits mostly activators; 1.8% of 340,000 active; further: nearly all actives have a fitted effect of over 55% in size
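Per well, 250 cells were exposed to pinned compound for 48 hr. Nuclear DNA was visualised with Hoechst (40 min, 37 C) and total object intensity recorded by fluorescence scanning.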
KB-3-1 tox – kills parental KB-3-1 adenocarcinoma cells | KB-3-1 viability, CellTiter-Glo ATP luminescence, 72 h | Potency, µM (doses to about 46.1 µM), most hits filed as cytotoxic | 1.4% of 400,000 active | AID 1347075; further: nearly all actives have a fitted effect of over 60% in size
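72 h, 37 °C compound treatment of KB-3-1 parental cells; CellTiter-Glo added, 10 min, luminescence read. Data corrected against DMSO-only plates and normalized before curve fitting.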
HT1080 IDH1KD tx – HT-1080 IDH1 knockdown cell toxicity (counter line) | HT-1080 IDH1 knockdown viability, ATP luminescence, 48 h | Potency, µM (series often up to 46.1 µM), actives largely listed as cytotoxic | 2% of 360,000 active
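In this qHTS, HT-1080 cells depleted of IDH1 are exposed for 48 h at 37 °C to compound titrations. Toxicity is scored from CellTiter-Glo luminescence, with DMSO as full viability and medium alone as none.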
HT1080NT lethal – kills 2HG-producing HT-1080-NT fibrosarcoma cells; 1.6% of 360,000 active; Potency, µM (highest dose often 46.1 µM), usual class: cytotoxic; HT-1080-NT fibrosarcoma viability, CellTiter-Glo ATP luminescence, 48 h; AID 686970;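 further: NT is the 2HG producing partner of a matched IDH1 knockdown line; nearly all actives have a fitted effect of over 55% in size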
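HT-1080-NT; 750 cells/well; 5% FBS RPMI; 48 h compound, 37 degrees C; CellTiter-Glo luminescence; curve fitting and curve-class assignment.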
A number is an active result; . = inactive; ? = inconclusive; / = no result given; [ ] = remark or other dose. The call rests on the fitted dose curve; in most records, active means well fitted curve in the direction sought with a large enough effect; inconclusive means small, poorly fitted or top-dose-only effect, or another doubt; inactive means no such curve, though single readings can be large; an effect the other way counts as inactive or inconclusive.

SMILES	KB-V1 cytotox	MCF10A rereplic	SW480 rerep	KB-3-1 tox	HT1080 IDH1KD tx	HT1080NT lethal
COC(=O)C1=C[C@@H](C(=O)OC)C2C3=C(C(=O)C24CCCCC4)[C@H](C)n2c(=O)n(-c4ccccc4)c(=O)n2[C@@H]3C1 (some centres not stated)	.	.	.[9.22 µM]	.	.	.
Fc1ccc(Nc2ccnc(Nc3ccc(F)cc3)n2)cc1	15µM	?	.	.	?	?
COc1ccc(-c2c(C)nn3c(C(F)(F)F)cc(-c4ccccc4)nc23)cc1	.	/	/	.	/	/
O=C(CCl)Nc1ccc2c(c1)OCO2	?	.	?	15µM	18µM	9.2µM
COc1ccccc1N(CC(=O)NCC1CCCO1)C(=O)CNS(=O)(=O)c1ccc(Cl)cc1 (configuration not stated)	.	.	0.73µM	.	.	.
Nc1c(C(=O)NCc2ccco2)c2nc3ccccc3nc2n1CCc1ccccc1F	?	2.6µM	5.8µM	?	.	.
Cc1ccc(-c2csc3nc(SCC(N)=O)n(Cc4ccccc4)c(=O)c23)cc1	20.6µM	?	/	.	?	?
Cc1ccc(SC2=C(N(C)C)C(=O)c3ccccc3C2=O)cc1	.	12µM	?	?	?	?
Cc1nn(C(=O)c2cccc(Cl)c2)c(C)c1S(=O)(=O)N1CCOCC1	.	/	/	.	/	/
Clc1ccc(-n2ncc3c(N4CCCCCC4)ncnc32)cc1	.	.	.	.	.	.
CCOc1nc2c(c(=O)n(C)c(=O)n2C)n1Cc1ccccc1Cl	4.1µM	.	.	?	.	.
COc1ccc(OC)c(NC(=O)Nc2cnccn2)c1	.	.	.	.	.	.
O=C(CSc1nc(-c2ccc(F)cc2)cc(C(F)(F)F)n1)NCc1ccccc1	.	/	/	.	/	/
CNC(=S)N(Cc1ccc2c(c1)OCO2)C1CC(=O)N(c2ccc(F)cc2)C1=O (configuration not stated)	16µM	.	.	?	.	.
CCOC(=O)c1[nH]c(C)c(CCC(=O)Nc2cccc(SC)c2)c1C	.	/	/	.	/	/
O=C(O)CCC(=O)N1CCN(c2nc(-c3ccccc3Cl)c3cc(Br)ccc3n2)CC1	.	21µM	.	.	.	.
COc1ccc(Cc2nnc(NC(=O)c3ccccc3F)s2)cc1	.	?	.	.	.	.
Cc1c(C(=O)NC(=S)Nc2ccccc2N2CCCC2)cccc1[N+](=O)[O-]	13µM	.	.	.	.	.
CCOC(=O)c1c(NC(=O)C2C3C=CC(C3)C2C(=O)O)sc2c1CCCC2 (configuration not stated)	.	.	.	.	.	.
NC(=O)c1cccc(-c2ccnc3c2CC(C(=O)NCc2ccco2)O3)c1 (configuration not stated)	.	/	/	6.5µM	4.1µM	?
O=C(CCS(=O)(=O)c1cc(Br)cc2c1N(C(=O)C1CC1)CC2)N1CCN(c2ccccc2)CC1	?	/	/	.	/	/
O=C(O)Cn1cc(/C=C/[N+](=O)[O-])c2ccccc21	?	.	.	.	.	.
O=C(O)c1cc(NC(=O)c2ccc(Cl)c([N+](=O)[O-])c2)cc(C(=O)O)c1	.	?	.	.	.	.
C/C1=C\CCC2C(/C=C(\C)CC1)OC(=O)C2CN1CCCCC1 (configuration not stated)	?	?	20.6µM	.	20.6µM	?
Cc1ccc(/C=C\c2nccc3c2[nH]c2ccccc23)cc1	.	9.2µM	21µM	.	?	.
SMILES	KB-V1 cytotox	MCF10A rereplic	SW480 rerep	KB-3-1 tox	HT1080 IDH1KD tx	HT1080NT lethal
COc1ccc(NC(=O)c2ccccc2NS(=O)(=O)c2ccc(CNC(C)=O)cc2)c(OC)c1	.	5.2µM	.	?	?	13µM
CC1Cc2ccccc2N1C(=S)NC(=O)c1cccc(Br)c1 (configuration not stated)	?	.	.	?	.	.
COC(=O)Cn1c(=O)c2c(nc(Br)n2Cc2ccccc2Cl)n(C)c1=O	.	.	.[9.22 µM]	.	.	.
CSc1nc(SCC(=O)NCc2ccco2)c2c3c(sc2n1)COC(C)(C)C3	3.7µM	?	?	.	7.1µM	7.9µM
Cc1ccc(CNC(=O)C2CCCN(c3nn4cc(-c5ccc(C)cc5)nc4s3)C2)cc1 (configuration not stated)	.	/	/	.	/	/
CCOC(=O)CS(=O)(=O)c1nc(-c2ccccc2)cc(C(F)(F)F)n1	?	?	2.59µM	13µM	6.51µM	9.2µM
Cc1cccc(NC(=O)CSc2nc(=O)n(Cc3ccccn3)c3c2CCC3)c1C	.	/	/	.	/	/
O=[N+]([O-])c1ccc(N/N=C\c2ccccc2OCc2ccccc2)cc1	.	?	?	.	.	.
Clc1cccc(-c2nc(NCCCN3CCOCC3)c3ccccc3n2)c1	.	.	.	.	?	21µM
O=C(CCN1CCOCC1)c1ccccc1	.	2.59µM	.	.	?	?
Cn1c(=S)c2[nH]c(SCc3cccnc3)nc2n(C)c1=O	16µM	.	.	.	.	.
Cn1c(COc2ccccc2)nnc1SCCSc1nnc(COc2ccccc2)n1C	?	.	.	.	.	.
Cc1noc(C)c1COC(=O)c1cc(=O)[nH]c2ccccc12	5.8µM	.	.	?	.	.
CN(C(=O)COC(=O)C1CCN(S(=O)(=O)c2c(Cl)cccc2Cl)CC1)c1ccccc1	.	.	.	.	.	.
Cc1ccc(S(=O)(=O)Nc2ccc(C(=O)OCC(=O)N(CCC#N)c3ccccc3)cc2)cc1C	.	.	?	.	.	.
O=C(Nc1ccccc1)C12CC3CC(C1)CC(n1cnc([N+](=O)[O-])n1)(C3)C2	.	.	.	.	.	.
Cc1nnc(N2C(=O)C(=O)/C(=C(\O)c3ccc4c(c3)CC(C)O4)C2c2ccccc2)s1 (configuration not stated)	.	.	.	.	.	.
Cc1ccc2nc(/C(C#N)=C\c3ccc(Oc4ccc(C(F)(F)F)cc4[N+](=O)[O-])cc3)[nH]c2c1	?	.	13µM	?	?	?
O=C(Nc1ccnn1C1CCN(Cc2ccc(Cl)cc2)CC1)C1CCCC1	/	.	.	/	.	.
CC(=O)N1CCc2nc3sc(C(=O)Nc4ccc(Cl)cc4F)c(N)c3c(C(F)(F)F)c2C1	.	/	/	.	/	/
O=C(Cn1cnc2c(OCc3ccccc3)ncnc21)NCc1ccccc1	.	?	15µM	.	?	?
Cc1ccc(SCCNC(=O)c2ccc([N+](=O)[O-])c(C)c2)cc1	.	.	.	.	.	.
COc1ccc(CC(=O)NCC(c2ccc(N(C)C)cc2)N2CCOCC2)cc1 (configuration not stated)	.	/	/	.	/	/
N#C/C(=C\c1ccccn1)c1nc2ccccc2s1	?	14.6µM	16.4µM	.	.	?
O=C(Oc1cccc2cccnc12)c1ccc(N2C(=O)C3C4CCC(C4)C3C2=O)cc1 (configuration not stated)	.	15µM	18µM	.	13µM	16µM
CCOc1ccccc1C(=S)NC1CCCCC1	.	?	.	.	.	.
CCCCNC(=O)Cn1c(=O)c2c(ncn2CCC(C)C)n(Cc2ccccc2)c1=O	?	.	.	.	.	.
O=C(Nc1ccc2oc(=O)ccc2c1)c1ccc(-c2ccccc2[N+](=O)[O-])o1	.	12µM	?	.	?	18µM
Cn1cccc1CN1CCC[C@]2(N[C@H](c3ccccc3)[C@@H]3C(=O)N(Cc4ccccc4)C(=O)[C@@H]32)C1=O	.	/	/	.	.	.

Compound activity as filed in PubChem BioAssay.
